Vif imaging: HIV Vif inhibition; HEK293T cells, Vif self-association by quenched fluorescence, imaging, 24 h; inhibition, % at 7.49 µM; 340,000 compounds, 0.35% hits; AID 602346; in the data active = inhibition above about 50%, passing the limit was not always enough; inconclusive = no clear call, values can overlap the other calls; inactive = below about 31%
MITF act: increases MITF-driven TRPM1 promoter luciferase signal | SK-MEL-5 TRPM1-promoter luciferase, 24 h; % of positive control, neutral wells = 0 | activation, % at 12.5 µM | 300,000 compounds, 0.75% hits | AID 588334;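 active = mean activation of at least 80% with every replicate also reaching 80%; inconclusive = mean reaches 80% but some replicate falls short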;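 note: 0% = neutral control wells and 100% = parthenolide positive control wells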
N-glyco inh: blocks N-linked glycosylation in D54 reporter cells. D54 ERlucT glycosylation luciferase reporter, 24 h; percent of 100 nM tunicamycin response. reporter increase, % at 12.5 µM. 360,000 compounds, 0.23% hits;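 active = mean luciferase reporter signal, scaled so untreated is 0 and the glycosylation-blocking control 100, at or above a set limit in every replicate; inconclusive = mean reaches the limit but not every replicate does; inactive = mean below the limit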;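 note: luciferase carries N-glycosylation sites so blocking glycosylation raises the light; 0% = median of neutral control wells and 100% = median of 100 nM tunicamycin wells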
Wnt bcat act: activates Wnt/beta-catenin signaling in a reporter cell assay. activator, plate reader. activation, % at 9.35 µM. 300,000 compounds, 1.2% hits. AID 743398; in the data active = activation above about 30%, passing the limit was not always enough; inconclusive = no clear call, values can overlap the other calls;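 note: 0% = neutral control wells and 100% = positive control wells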
esBAF inh: SWI/SNF esBAF complex inhibition. mouse ES cells, Bmi1-luciferase knock-in reporter, 24 h; 100% = twice the neutral-well signal. reporter increase, % at 12.5 µM. 350,000 compounds, 2% hits. AID 602393; in the data active = activation above about 40%; inconclusive = no clear call, values can overlap the other calls;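 note: 0% = median of the plate's neutral control wells and 100% = double that signal; a rise in the Bmi1 reporter signal indicates esBAF inhibition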
PvdQ inh: P. aeruginosa PvdQ acylase inhibition | purified PvdQ acylase, fluorescence plate reader | 340,000 compounds, 0.063% hits | inhibition, % at 10 µM | AID 488965; in the data active = inhibition above about 30%, passing the limit was not always enough; inconclusive = no clear call, values can overlap the other calls;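 note: 0% = vehicle neutral wells and 100% = reference inhibitor wells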
* marks the source's active call; other numbers are inactive results; ? = inconclusive; · = no result shown; + = active, no number. Sampled rows, rich in hits. Any-hit rate of the full collection: about 2.9%.

SMILES	Vif imaging	MITF act	N-glyco inh	Wnt bcat act	esBAF inh	PvdQ inh
O=C(NCCc1ccncc1)[C@@H]1[C@@H](CO)[C@@H]2Cn3c(ccc(-c4ccc(F)cc4)c3=O)[C@H]1N2	·	·	·	·	-2.5	·
CCNC(=O)Nc1ccc2c(c1)C(=O)N(C)[C@H]1CC[C@H](CC(=O)NCCN3CCCC3)O[C@@H]1CO2	·	·	·	·	-1.8	·
C=CCSc1ncc(-c2ccccc2)cn1	-4.0	73.3	-1.1	?	49.6*	0.3
CCCCNC(=O)C1(C)CCCCN1C(=O)c1cccs1 (stereo unspecified)	-9.1	·	0.5	39.2*	0.8	·
CN(C)c1nc(N)nc(-c2nc3ccccc3s2)n1	3.2	10.7	-3.6	31.4*	·	0.1
N#Cc1c(NC(=O)c2ccc(Cn3cc(Br)cn3)o2)sc2c1CCCCC2	-6.5	23.5	-1.5	·	44.3*	-6.1
CCS(=O)(=O)Nc1ccc2c(c1)C(=O)N(C)C[C@H](OC)[C@@H](C)CN(C(=O)NC(C)C)[C@@H](C)CO2	·	·	·	·	-7.2	·
CO[C@H]1CN(C)C(=O)c2cc(NC(=O)Nc3cccc(Cl)c3)ccc2OC[C@@H](C)NC[C@@H]1C	·	·	·	·	2.8	·
Cc1cc2oc(C(=O)Nc3nonc3C)c(C)c2cc1C	2.9	119.7*	-6.5	?	76.8*	-10.1
COCc1cn(CC[C@H]2CC[C@@H](NC(=O)Nc3ccc(Cl)cc3)[C@@H](CO)O2)nn1	·	·	·	·	-1.1	·
O=C(COc1ccccc1)Nc1nc2c(s1)CCCC2	22.2	113.9*	-9.1	20.2	58.0*	-12.7
NC(=O)C1=C[C@H](C2CCCCC2)C[C@H](OCc2ccc(CO)cc2)O1	-2.2	107.1*	-10.6	?	72.6*	-5.9
CC(=O)NCCc1nc(-c2ccc(Cl)cc2)no1	-0.4	21.7	2.3	0.0	-0.1	-12.5
N#C/C(=C/c1ccc(N2CCCCCC2)o1)c1ccc(F)cc1	24.6	-4.5	15.2	0.0	-12.6	-3.6
Nc1nc2nn(-c3ccccc3)nc2c(=O)[nH]1	3.4	49.3	-8.1	16.4	-21.8	-13.0
COc1ccc(CNC(=O)c2ccc(C(C)(C)C)cc2)cc1	-8.5	102.2*	-0.9	6.4	·	-1.9
CO[C@@H]1CN(C)C(=O)c2ccc(NC(=O)c3nc4ccccc4s3)cc2OC[C@@H](C)N(Cc2cccnc2)C[C@H]1C	·	·	·	·	45.9*	·
C[C@H](CO)N1C[C@H](C)[C@@H](CN(C)Cc2ccc(Cl)c(Cl)c2)Oc2ccc(NC(=O)c3ccncc3)cc2C1=O	·	·	·	·	0.8	·
O=c1c2ccccc2nc(/C=C/c2ccc([N+](=O)[O-])o2)n1CCCO	+	-97.2	-14.5	·	11.1	4.0
COc1ccc(C#Cc2cnc3c(c2)C(=O)N([C@@H](C)CO)C[C@H](C)[C@@H](CN(C)C(=O)CN(C)C)O3)cc1	·	·	·	·	1.4	·
CCOc1ccc(Nc2cc(C)nc(N3CCOCC3)n2)cc1	-8.6	27.2	-3.0	·	3.5	-19.8
COc1ccc2nc(Nc3ccc4c(c3)OCO4)sc2c1	52.5*	79.0	-3.3	-4.9	38.2	3.8
CC(C)CC#Cc1cnc2c(c1)C(=O)N([C@H](C)CO)C[C@@H](C)[C@H](CN(C)C(=O)Cc1cccnc1)O2	·	·	·	·	0.1	·
O=C(Cc1ccc(Br)cc1)NC1CCCCC1	7.6	31.9	-2.0	20.1	28.8	-5.1
Cn1cnc2cc(NC(=O)c3cccs3)ccc21	10.3	93.2*	-0.3	13.2	·	-26.6
SMILES	Vif imaging	MITF act	N-glyco inh	Wnt bcat act	esBAF inh	PvdQ inh
CCCNC(=O)N(C)C[C@@H]1Oc2ncc(C#CC3(O)CCCC3)cc2C(=O)N([C@H](C)CO)C[C@@H]1C	·	·	·	·	7.8	·
CCOC(=O)c1sc(NC(=O)C2CCC2)cc1C	-6.3	44.2	-2.5	37.1*	50.0*	-5.8
Cc1ccc(-c2cc3ccccc3nc2N)cc1	-10.4	·	-1.0	20.2	46.9*	-12.6
COC(=O)c1ccc(COc2ccc(C)c(C)c2)o1	3.2	?	-1.6	2.8	58.5*	-12.3
C[C@@H]1CN([C@@H](C)CO)C(=O)c2cc(N(C)C)ccc2O[C@H]1CN(C)Cc1ccncc1	·	·	·	·	6.2	·
CC(=O)c1ccc(N2Cc3ccccc3C2=NC(=O)c2cccs2)cc1	10.1	93.6*	-13.0	?	7.0	-12.1
O=C(Cc1ccccc1)N/N=C/c1ccc(OC(=O)/C=C\c2ccco2)cc1	0.3	-7.7	5.5	104.4*	-0.6	0.5
CC(C)NC(=O)Nc1ccc2c(c1)CC(=O)N([C@H](C)CO)C[C@H](C)[C@@H](CN(C)S(=O)(=O)c1cn(C)cn1)O2	·	·	·	·	-6.7	·
Cc1ccnc(Nc2nc(-c3ccc(Cl)cc3)cs2)c1	-44.7	13.0	-4.5	5.9	66.9*	-10.7
Clc1ccc(-c2nc3ccccc3[nH]2)cn1	5.1	57.0	3.1	0.1	49.8*	-3.8
COc1ccc(S(=O)(=O)Nc2cccc3c2O[C@@H](CN(C)Cc2ccc(C(F)(F)F)cc2)[C@@H](C)CN([C@@H](C)CO)C3=O)cc1	·	·	·	·	0.7	·
Cc1c2cnn(CC(=O)O)c(=O)c2c(C)n1Cc1ccccc1	16.4	·	0.3	-5.1	-1.2	-9.5
N/C(=N\O)c1ccc(NC(=O)c2cccs2)cc1	4.4	53.3	-2.2	40.3*	21.9	-9.3
CCOC(=O)c1ccc(-c2nnc(-c3ccc(Cl)cc3Cl)o2)cc1	-6.7	87.4*	-7.8	·	44.6*	9.7
COc1ccc(-c2nc3c(C(=O)NCCN(C)C)cccc3c3ccccc23)cc1	0.4	·	36.6*	0.6	·	-4.6
COc1ccc(-c2cc(C(=O)N3CCN(c4ccccc4O)CC3)c3ccccc3n2)cc1OC	·	10.4	2.4	1.0	·	-8.7
Cc1noc(C)c1NC(=O)Nc1ccc2c(c1)C(=O)N([C@@H](C)CO)C[C@@H](C)[C@H](CN(C)Cc1ccncc1)OCCCC[C@H](C)O2	·	·	·	·	-2.3	·
Cc1oc(-c2ccc(-c3ccccc3)cc2)nc1CN(CCO)C(C)C	-2.8	36.0	-7.5	11.6	59.8*	-12.7
O=C(NNCc1ccccc1)c1ccccn1	2.3	37.4	-9.0	35.6*	5.1	-10.9
COc1cc(/C=N/Nc2ccc(C(=O)O)cc2)cc(OC)c1OC	-2.5	?	3.3	25.3	56.4*	-6.6
C[C@H]1CCCCO[C@@H](CN(C)C(=O)CCCN(C)C)[C@@H](C)CN([C@@H](C)CO)C(=O)c2cc(NS(C)(=O)=O)ccc2O1	·	·	·	·	-0.1	·
COc1ccc(CCNC(=O)c2cc(-c3ccco3)on2)cc1OC	-4.3	-25.4	63.3*	103.4*	·	6.1
C/C=C/c1ccc([C@H]2[C@@H](CO)N(C(C)=O)[C@@H]2CN(CCC)C(C)=O)cc1	·	·	·	·	-0.5	·
C[C@H](CO)N1C[C@H](C)[C@H](CN(C)S(=O)(=O)c2cn(C)cn2)Oc2ccc(NC(=O)Cc3ccccc3)cc2C1=O	·	·	·	·	-1.1	·
O=C(NC1Cc2ccccc2C1)[C@@H]1[C@@H](CO)[C@@H]2Cn3c(ccc(C4=CCCCC4)c3=O)[C@H]1N2CC1CC1	·	·	·	·	4.6	·
C[C@@H]1CN([C@@H](C)CO)C(=O)c2cc(NC(=O)c3ccccc3)ccc2O[C@@H](C)CCCCO[C@@H]1CN(C)C(=O)Nc1ccccc1	·	·	·	·	4.0	·

Source: PubChem BioAssay
